PMC7862700, “An all-to-all approach to the identification of sequence-specific readers for epigenetic DNA modifications on cytosine”

What was measured:
Assay in all cases: DAPPL (digital affinity profiling via proximity ligation, sequencing); 10 mM Tris-HCl pH 7.5, 50 mM NaCl, 1 mM DTT, 4% glycerol, room temperature, 30 min; GST-TFs on glutathione beads, 16-mer random dsDNA library, 0.1% formaldehyde crosslink after washing; high values mean tight binding
FLI1 = target: T1, FLI1 (Homo sapiens, UniProt Q01543 1-452); conditions: protein: recombinant; tags: N-terminal GST; dsDNA, one strand shown
T1 sequence: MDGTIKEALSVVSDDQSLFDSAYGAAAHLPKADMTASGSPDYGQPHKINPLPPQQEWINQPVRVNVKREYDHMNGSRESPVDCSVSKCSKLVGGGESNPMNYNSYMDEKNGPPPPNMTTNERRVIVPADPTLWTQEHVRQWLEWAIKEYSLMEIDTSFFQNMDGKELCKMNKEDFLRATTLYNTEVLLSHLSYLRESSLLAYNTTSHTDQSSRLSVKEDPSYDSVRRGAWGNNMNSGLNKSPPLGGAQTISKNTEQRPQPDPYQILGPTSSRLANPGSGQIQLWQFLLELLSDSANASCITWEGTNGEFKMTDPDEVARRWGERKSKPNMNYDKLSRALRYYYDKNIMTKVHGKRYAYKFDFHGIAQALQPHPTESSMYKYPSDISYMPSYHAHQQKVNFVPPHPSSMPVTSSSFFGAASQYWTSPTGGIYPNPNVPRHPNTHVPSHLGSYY
Procedure, shortened: (§1)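 Each value of binding signal is a hexamer's read frequency for a factor divided by the same hexamer's frequency in the tag-only sample. Barcoded, bead-captured GST fusions of human transcription factors made in yeast were pooled with that sample and incubated with 200 nmole of a random double-stranded 16-mer DNA library in Tris/NaCl/DTT/glycerol buffer at room temperature for 30 min. Washing, 0.1% formaldehyde crosslinking, proximity ligation, PCR and Illumina NextSeq500 sequencing followed.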

ELK1 = target: T2, ELK1 (Homo sapiens, UniProt P19419 1-428); conditions: protein: recombinant; tags: N-terminal GST; dsDNA, one strand shown
T2 sequence: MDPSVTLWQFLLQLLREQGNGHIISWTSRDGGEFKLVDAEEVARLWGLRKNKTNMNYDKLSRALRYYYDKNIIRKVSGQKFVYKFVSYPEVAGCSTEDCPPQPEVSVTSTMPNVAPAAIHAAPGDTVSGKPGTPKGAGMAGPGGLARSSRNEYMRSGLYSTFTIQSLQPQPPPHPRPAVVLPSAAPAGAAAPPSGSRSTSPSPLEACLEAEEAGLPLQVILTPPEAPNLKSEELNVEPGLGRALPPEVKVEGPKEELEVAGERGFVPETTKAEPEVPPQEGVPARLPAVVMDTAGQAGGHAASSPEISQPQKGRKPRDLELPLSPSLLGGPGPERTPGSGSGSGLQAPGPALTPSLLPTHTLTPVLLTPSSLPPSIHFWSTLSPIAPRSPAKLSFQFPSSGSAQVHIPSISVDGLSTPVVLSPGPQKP
Procedure, shortened: as §1

GABPA = target: T3, GABPA (Homo sapiens, UniProt Q06546 1-454); conditions: protein: recombinant; tags: N-terminal GST; dsDNA, one strand shown
T3 sequence: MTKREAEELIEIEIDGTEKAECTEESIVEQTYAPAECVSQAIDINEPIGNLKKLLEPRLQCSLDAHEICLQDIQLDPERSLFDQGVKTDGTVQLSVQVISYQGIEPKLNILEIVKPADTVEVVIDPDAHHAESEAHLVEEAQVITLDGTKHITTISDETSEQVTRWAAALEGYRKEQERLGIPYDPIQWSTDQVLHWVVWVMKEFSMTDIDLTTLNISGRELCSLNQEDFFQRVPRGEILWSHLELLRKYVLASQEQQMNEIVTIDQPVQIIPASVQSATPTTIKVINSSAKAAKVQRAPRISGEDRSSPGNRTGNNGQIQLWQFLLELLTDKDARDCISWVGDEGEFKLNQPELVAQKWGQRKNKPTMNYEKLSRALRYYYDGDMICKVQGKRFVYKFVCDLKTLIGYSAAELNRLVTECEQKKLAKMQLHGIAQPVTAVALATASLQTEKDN
Procedure, shortened: as §1

ERG = target: T4, ERG (Homo sapiens, UniProt P11308 1-479); conditions: protein: recombinant; tags: N-terminal GST; dsDNA, one strand shown
T4 sequence: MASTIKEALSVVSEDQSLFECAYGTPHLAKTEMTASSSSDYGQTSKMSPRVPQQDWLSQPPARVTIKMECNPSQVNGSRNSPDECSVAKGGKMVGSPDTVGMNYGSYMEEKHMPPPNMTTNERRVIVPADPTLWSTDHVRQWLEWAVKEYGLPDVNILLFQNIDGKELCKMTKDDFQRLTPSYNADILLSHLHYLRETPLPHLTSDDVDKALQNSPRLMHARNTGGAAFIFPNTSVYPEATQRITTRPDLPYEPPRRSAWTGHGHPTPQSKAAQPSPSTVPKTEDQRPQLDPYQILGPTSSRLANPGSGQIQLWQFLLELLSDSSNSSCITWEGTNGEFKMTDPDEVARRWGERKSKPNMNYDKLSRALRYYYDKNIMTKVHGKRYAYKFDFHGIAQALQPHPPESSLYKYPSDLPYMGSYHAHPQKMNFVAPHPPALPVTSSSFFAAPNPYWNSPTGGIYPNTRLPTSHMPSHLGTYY
Procedure, shortened: as §1

ELF1 = ELF1 (Homo sapiens, UniProt P32519 1-619); conditions: protein: recombinant; tags: N-terminal GST; dsDNA, one strand shown
Chain of ELF1 (P32519 whole entry): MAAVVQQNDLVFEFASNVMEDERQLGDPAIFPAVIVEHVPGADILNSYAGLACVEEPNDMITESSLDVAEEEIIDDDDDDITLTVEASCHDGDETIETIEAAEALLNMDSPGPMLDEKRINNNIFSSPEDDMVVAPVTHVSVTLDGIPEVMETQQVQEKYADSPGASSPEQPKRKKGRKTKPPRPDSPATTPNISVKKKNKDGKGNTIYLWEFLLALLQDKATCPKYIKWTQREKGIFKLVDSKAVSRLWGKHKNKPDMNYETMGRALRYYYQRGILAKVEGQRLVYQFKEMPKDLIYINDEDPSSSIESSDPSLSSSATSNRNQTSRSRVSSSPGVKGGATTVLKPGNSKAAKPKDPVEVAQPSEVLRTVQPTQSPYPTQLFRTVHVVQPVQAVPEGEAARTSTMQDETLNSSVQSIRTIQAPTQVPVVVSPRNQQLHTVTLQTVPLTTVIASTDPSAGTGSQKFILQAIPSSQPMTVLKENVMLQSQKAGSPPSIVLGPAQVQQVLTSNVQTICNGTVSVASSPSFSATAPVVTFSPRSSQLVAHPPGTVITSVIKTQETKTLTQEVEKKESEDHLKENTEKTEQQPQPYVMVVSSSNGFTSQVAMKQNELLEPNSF
Procedure, shortened: as §1

EHF = target: T5, EHF (Homo sapiens, UniProt Q9NZC4 1-300); conditions: protein: recombinant; tags: N-terminal GST; dsDNA, one strand shown
T5 sequence: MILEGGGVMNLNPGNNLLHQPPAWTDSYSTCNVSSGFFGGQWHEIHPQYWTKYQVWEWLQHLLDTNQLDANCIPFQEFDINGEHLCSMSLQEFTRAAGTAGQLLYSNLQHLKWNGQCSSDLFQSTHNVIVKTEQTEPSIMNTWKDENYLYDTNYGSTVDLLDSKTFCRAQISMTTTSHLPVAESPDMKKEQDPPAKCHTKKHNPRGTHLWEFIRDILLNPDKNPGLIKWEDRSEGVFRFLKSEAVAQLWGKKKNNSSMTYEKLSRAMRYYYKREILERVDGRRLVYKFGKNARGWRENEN
Procedure, shortened: as §1

SPI1 = SPI1 (Homo sapiens, UniProt P17947 1-270); conditions: protein: recombinant; tags: N-terminal GST; dsDNA, one strand shown
Procedure, shortened: as §1

SPIB = SPIB (Homo sapiens, UniProt Q01892 1-262); conditions: protein: recombinant; tags: N-terminal GST; dsDNA, one strand shown
Chain of SPIB (Q01892 whole entry): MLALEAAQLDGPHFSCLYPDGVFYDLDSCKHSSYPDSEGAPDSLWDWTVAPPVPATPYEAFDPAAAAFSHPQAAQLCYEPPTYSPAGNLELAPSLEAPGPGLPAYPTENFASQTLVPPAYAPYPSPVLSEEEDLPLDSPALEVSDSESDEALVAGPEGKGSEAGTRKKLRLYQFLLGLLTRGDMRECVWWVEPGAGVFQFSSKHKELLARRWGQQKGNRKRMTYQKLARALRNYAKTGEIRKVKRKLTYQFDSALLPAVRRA
Procedure, shortened: as §1

ELK3 = target: T6, ELK3 (Homo sapiens, UniProt P41970 1-407); conditions: protein: recombinant; tags: N-terminal GST; dsDNA, one strand shown
T6 sequence: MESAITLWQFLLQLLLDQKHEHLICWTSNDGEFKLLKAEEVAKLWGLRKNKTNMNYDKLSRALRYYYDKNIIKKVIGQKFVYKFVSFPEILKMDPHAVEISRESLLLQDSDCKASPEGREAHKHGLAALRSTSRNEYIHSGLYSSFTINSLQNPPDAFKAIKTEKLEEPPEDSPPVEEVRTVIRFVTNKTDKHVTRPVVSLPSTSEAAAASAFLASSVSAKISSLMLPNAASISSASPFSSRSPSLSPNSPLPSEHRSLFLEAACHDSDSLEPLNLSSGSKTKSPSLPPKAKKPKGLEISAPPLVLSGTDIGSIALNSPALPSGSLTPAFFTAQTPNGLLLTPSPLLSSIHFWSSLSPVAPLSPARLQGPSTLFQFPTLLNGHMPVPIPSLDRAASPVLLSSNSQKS
Procedure, shortened: as §1

FEV = target: T7, FEV (Homo sapiens, UniProt Q99581 1-238); conditions: protein: recombinant; tags: N-terminal GST; dsDNA, one strand shown
T7 sequence: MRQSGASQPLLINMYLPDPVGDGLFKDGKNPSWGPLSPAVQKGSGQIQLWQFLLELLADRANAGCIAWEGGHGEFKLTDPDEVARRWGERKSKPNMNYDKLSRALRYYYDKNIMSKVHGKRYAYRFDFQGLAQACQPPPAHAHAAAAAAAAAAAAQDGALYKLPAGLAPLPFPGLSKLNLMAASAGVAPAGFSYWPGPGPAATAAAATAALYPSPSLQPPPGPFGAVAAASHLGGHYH
Procedure, shortened: as §1

ETV5 = ETV5 (Homo sapiens, UniProt P41161 1-510); conditions: protein: recombinant; tags: N-terminal GST; dsDNA, one strand shown
Chain of ETV5 (P41161 whole entry): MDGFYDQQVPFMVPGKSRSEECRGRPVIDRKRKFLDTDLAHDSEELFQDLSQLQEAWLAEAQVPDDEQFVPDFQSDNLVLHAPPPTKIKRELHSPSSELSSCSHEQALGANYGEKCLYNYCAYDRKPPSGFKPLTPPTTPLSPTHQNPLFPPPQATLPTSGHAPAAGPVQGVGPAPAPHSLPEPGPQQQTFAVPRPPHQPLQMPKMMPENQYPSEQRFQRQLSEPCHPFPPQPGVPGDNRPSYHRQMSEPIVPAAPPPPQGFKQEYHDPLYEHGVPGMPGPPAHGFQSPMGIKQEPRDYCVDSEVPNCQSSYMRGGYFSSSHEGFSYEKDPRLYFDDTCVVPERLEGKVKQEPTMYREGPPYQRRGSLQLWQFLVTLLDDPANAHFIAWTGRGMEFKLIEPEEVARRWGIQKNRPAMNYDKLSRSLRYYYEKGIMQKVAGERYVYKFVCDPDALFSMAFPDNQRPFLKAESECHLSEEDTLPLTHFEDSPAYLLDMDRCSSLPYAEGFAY
Procedure, shortened: as §1

HSF1 = HSF1 (Homo sapiens, UniProt Q00613 1-529); conditions: protein: recombinant; tags: N-terminal GST; chain copies: 3; dsDNA, one strand shown
Chain of HSF1 (Q00613 whole entry): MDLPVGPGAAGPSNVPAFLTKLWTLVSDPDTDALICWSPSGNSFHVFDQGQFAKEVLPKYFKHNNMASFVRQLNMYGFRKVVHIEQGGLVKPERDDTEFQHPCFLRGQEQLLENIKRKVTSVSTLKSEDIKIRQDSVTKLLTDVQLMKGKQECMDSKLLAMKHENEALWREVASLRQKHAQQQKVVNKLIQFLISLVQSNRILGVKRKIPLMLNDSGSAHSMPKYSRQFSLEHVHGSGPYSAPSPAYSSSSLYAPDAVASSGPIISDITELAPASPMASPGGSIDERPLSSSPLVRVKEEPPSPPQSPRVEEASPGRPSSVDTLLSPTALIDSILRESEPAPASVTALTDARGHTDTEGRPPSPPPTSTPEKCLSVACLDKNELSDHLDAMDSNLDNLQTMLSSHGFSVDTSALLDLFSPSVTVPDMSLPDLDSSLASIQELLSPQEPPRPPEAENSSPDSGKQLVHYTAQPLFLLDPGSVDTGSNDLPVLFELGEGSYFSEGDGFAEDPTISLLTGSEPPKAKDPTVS
Procedure, shortened: as §1

SPIC = target: T8, SPIC (Homo sapiens, UniProt Q8N5J4 1-248); conditions: protein: recombinant; tags: N-terminal GST; dsDNA, one strand shown
T8 sequence: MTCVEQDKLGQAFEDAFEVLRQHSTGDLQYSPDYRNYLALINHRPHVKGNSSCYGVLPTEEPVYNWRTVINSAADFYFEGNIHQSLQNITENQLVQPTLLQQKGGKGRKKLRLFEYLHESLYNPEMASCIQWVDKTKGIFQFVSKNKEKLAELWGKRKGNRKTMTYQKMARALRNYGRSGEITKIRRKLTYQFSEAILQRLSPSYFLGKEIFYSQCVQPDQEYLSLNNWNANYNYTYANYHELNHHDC
Procedure, shortened: as §1

ELF4 = ELF4 (Homo sapiens, UniProt Q99607 1-663); conditions: protein: recombinant; tags: N-terminal GST; dsDNA, one strand shown
Chain of ELF4 (Q99607 whole entry): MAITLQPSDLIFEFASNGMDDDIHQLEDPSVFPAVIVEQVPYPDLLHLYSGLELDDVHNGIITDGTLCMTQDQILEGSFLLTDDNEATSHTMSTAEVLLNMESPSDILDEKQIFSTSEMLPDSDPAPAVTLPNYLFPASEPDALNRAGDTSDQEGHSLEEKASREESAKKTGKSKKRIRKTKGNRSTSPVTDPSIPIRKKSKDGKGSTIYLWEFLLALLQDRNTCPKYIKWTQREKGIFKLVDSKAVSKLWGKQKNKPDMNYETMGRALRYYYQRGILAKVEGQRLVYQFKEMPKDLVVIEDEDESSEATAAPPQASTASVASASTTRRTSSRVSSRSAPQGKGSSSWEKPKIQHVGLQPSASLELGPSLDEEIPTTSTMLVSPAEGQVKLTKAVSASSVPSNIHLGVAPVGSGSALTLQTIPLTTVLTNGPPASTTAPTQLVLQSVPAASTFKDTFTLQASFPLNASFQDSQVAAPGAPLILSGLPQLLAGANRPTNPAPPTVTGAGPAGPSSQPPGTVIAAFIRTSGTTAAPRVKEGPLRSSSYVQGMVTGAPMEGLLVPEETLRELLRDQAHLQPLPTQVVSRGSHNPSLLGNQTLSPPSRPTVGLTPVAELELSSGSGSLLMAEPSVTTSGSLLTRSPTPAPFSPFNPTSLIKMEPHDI
Procedure, shortened: as §1

ELK4 = target: T9, ELK4 (Homo sapiens, UniProt P28324-2 1-405); conditions: protein: recombinant; tags: N-terminal GST; dsDNA, one strand shown
T9 sequence: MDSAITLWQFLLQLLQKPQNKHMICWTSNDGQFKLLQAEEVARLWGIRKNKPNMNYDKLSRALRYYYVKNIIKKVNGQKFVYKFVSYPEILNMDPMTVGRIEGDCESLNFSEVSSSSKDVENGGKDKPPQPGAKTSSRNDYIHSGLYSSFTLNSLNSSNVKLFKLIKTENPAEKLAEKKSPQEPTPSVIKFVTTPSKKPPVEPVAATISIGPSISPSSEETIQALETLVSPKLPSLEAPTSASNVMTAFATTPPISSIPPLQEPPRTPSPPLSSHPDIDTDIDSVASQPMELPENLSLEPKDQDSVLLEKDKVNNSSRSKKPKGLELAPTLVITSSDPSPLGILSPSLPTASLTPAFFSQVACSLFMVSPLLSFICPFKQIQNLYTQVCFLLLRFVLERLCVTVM
Procedure, shortened: as §1

ETV2 = target: T10, ETV2 (Homo sapiens, UniProt O00321 1-342); conditions: protein: recombinant; tags: N-terminal GST; dsDNA, one strand shown
T10 sequence: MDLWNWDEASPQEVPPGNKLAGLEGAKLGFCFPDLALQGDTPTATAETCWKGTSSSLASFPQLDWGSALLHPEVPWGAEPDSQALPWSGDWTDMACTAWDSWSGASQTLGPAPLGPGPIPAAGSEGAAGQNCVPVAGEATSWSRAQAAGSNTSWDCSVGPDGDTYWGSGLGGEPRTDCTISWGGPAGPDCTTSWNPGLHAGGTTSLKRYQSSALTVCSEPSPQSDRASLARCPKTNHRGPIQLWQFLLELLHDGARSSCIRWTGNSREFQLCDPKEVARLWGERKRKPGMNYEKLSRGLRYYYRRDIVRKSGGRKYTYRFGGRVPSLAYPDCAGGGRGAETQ
Procedure, shortened: as §1

ELF3 = target: T11, ELF3 (Homo sapiens, UniProt P78545 1-371); conditions: protein: recombinant; tags: N-terminal GST; dsDNA, one strand shown
T11 sequence: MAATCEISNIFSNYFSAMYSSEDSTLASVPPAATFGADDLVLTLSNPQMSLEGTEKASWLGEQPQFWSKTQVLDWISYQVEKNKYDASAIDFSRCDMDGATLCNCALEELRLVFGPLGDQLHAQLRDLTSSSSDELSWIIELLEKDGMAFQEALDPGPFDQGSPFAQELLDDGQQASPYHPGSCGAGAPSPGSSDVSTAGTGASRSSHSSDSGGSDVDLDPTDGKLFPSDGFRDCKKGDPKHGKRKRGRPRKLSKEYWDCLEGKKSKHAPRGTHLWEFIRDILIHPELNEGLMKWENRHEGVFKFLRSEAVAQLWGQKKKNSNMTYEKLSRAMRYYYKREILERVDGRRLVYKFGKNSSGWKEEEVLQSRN
Procedure, shortened: as §1

CRX = CRX (Homo sapiens, UniProt O43186 1-299); conditions: protein: recombinant; tags: N-terminal GST; dsDNA, one strand shown
Chain of CRX (O43186 whole entry): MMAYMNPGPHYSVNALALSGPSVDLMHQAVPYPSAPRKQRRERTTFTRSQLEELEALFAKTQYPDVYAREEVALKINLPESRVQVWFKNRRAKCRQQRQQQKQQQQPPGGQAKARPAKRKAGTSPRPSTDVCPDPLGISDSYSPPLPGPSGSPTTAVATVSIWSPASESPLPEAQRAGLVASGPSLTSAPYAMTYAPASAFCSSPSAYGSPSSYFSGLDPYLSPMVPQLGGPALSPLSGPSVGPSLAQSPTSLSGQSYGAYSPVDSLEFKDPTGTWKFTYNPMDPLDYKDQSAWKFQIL
Procedure, shortened: as §1

ETV1 = ETV1 (Homo sapiens, UniProt P50549 1-477); conditions: protein: recombinant; tags: N-terminal GST; dsDNA, one strand shown
Chain of ETV1 (P50549 whole entry): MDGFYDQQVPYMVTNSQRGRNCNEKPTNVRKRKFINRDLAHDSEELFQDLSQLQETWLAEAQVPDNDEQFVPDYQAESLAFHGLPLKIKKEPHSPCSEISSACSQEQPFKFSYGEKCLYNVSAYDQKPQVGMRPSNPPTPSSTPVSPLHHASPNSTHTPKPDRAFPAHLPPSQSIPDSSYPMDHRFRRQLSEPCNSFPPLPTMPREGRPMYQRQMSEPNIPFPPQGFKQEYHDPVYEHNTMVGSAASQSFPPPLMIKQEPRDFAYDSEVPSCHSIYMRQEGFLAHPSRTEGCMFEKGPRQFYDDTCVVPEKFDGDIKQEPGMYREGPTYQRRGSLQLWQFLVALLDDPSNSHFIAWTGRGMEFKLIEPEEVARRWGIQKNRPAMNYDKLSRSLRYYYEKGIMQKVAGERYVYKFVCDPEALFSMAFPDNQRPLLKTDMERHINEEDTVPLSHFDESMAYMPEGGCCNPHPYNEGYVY
Procedure, shortened: as §1

CCGACC
binding signal (FLI1): 1.66 fold enrichment (6-mer frequency, TF over GST control) | binding signal (ELK1): 1.59 fold enrichment (6-mer frequency, TF over GST control) | binding signal (GABPA): 1.65 fold enrichment (6-mer frequency, TF over GST control) | binding signal (ERG): 1.55 fold enrichment (6-mer frequency, TF over GST control) | binding signal (ELF1): 1.47 fold enrichment (6-mer frequency, TF over GST control) | binding signal (EHF): 1.44 fold enrichment (6-mer frequency, TF over GST control) | binding signal (SPI1): 1.42 fold enrichment (6-mer frequency, TF over GST control) | binding signal (SPIB): 1.57 fold enrichment (6-mer frequency, TF over GST control) | binding signal (ELK3): 1.8 fold enrichment (6-mer frequency, TF over GST control) | binding signal (FEV): 1.71 fold enrichment (6-mer frequency, TF over GST control) | binding signal (ETV5): 1.5 fold enrichment (6-mer frequency, TF over GST control) | binding signal (HSF1): 1.14 fold enrichment (6-mer frequency, TF over GST control) | binding signal (SPIC): 1.45 fold enrichment (6-mer frequency, TF over GST control) | binding signal (ELF4): 1.54 fold enrichment (6-mer frequency, TF over GST control) | binding signal (ELK4): 1.61 fold enrichment (6-mer frequency, TF over GST control) | binding signal (ETV2): 1.46 fold enrichment (6-mer frequency, TF over GST control) | binding signal (ELF3): 1.63 fold enrichment (6-mer frequency, TF over GST control) | binding signal (CRX): 1.13 fold enrichment (6-mer frequency, TF over GST control) | binding signal (ETV1): 1.53 fold enrichment (6-mer frequency, TF over GST control)
